# Source: the supplement of paper PMC4466140
# B1: unnamed (peptide)
# chain: TEVPIPRRPPPPQAA
# Molecular target: AgAbp1
# Assay: SPOT peptide array binding signal intensity (averaged, normalized) (arbitrary units (background-subtracted, floor 0; scale differs between SH3 domains)); higher = stronger binding of the SH3 domain to the peptide
# Method in brief: (§1)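 Binding signal refers to normalized, background-subtracted spot intensity averaged over replicates, expressed in arbitrary units that differ between domains. GST-fused SH3 domains from four yeast species were incubated at 10 μg/ml overnight at 4°C on cellulose membranes of synthetic 15-mer peptides with cysteines replaced by serines. Bound protein was detected with anti-GST antibody, an HRP anti-mouse secondary and luminol, and quantified with Genespotter.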
row,Binder,SPOT peptide array binding signal intensity
1,B1,≤ 0

# Molecular target: AgBbc1
# Assay: as above
# Method in brief: as §1
row,Binder,SPOT peptide array binding signal intensity
1,B1,130

# Molecular target: AgBem1-D1
# Assay: as above
# Method in brief: as §1
row,Binder,SPOT peptide array binding signal intensity
1,B1,≤ 0

# Molecular target: AgBzz1-D1
# Assay: as above
# Method in brief: as §1
row,Binder,SPOT peptide array binding signal intensity
1,B1,8

# Molecular target: AgBzz1-D2
# Assay: as above
# Method in brief: as §1
row,Binder,SPOT peptide array binding signal intensity
1,B1,7.5

# Molecular target: AgCyk3
# Assay: as above
# Method in brief: as §1
row,Binder,SPOT peptide array binding signal intensity
1,B1,≤ 0

# Molecular target: AgFus1
# Assay: as above
# Method in brief: as §1
row,Binder,SPOT peptide array binding signal intensity
1,B1,≤ 0

# Molecular target: AgHof1
# Assay: as above
# Method in brief: as §1
row,Binder,SPOT peptide array binding signal intensity
1,B1,≤ 0

# Molecular target: AgHse1
# Assay: as above
# Method in brief: as §1
row,Binder,SPOT peptide array binding signal intensity
1,B1,≤ 0

# Molecular target: AgLsb1
# Assay: as above
# Method in brief: as §1
row,Binder,SPOT peptide array binding signal intensity
1,B1,≤ 0

# Molecular target: AgLsb4
# Assay: as above
# Method in brief: as §1
row,Binder,SPOT peptide array binding signal intensity
1,B1,23.5

# Molecular target: AgMyo5
# Assay: as above
# Method in brief: as §1
row,Binder,SPOT peptide array binding signal intensity
1,B1,938

# Molecular target: AgNbp2
# Assay: as above
# Method in brief: as §1
row,Binder,SPOT peptide array binding signal intensity
1,B1,≤ 0

# Molecular target: AgRvs167
# Assay: as above
# Method in brief: as §1
row,Binder,SPOT peptide array binding signal intensity
1,B1,2.33

# Molecular target: AgSho1
# Assay: as above
# Method in brief: as §1
row,Binder,SPOT peptide array binding signal intensity
1,B1,≤ 0

# Molecular target: AgSla1-D1-D2
# Assay: as above
# Method in brief: as §1
row,Binder,SPOT peptide array binding signal intensity
1,B1,≤ 0

# Molecular target: AgSla1-D3
# Assay: as above
# Method in brief: as §1
row,Binder,SPOT peptide array binding signal intensity
1,B1,1

# Molecular target: CaAbp1-D1
# Assay: as above
# Method in brief: as §1
row,Binder,SPOT peptide array binding signal intensity
1,B1,≤ 0

# Molecular target: CaAbp1-D2
# Assay: as above
# Method in brief: as §1
row,Binder,SPOT peptide array binding signal intensity
1,B1,≤ 0

# Molecular target: CaBbc1
# Assay: as above
# Method in brief: as §1
row,Binder,SPOT peptide array binding signal intensity
1,B1,768

# Molecular target: CaBem1-D1
# Assay: as above
# Method in brief: as §1
row,Binder,SPOT peptide array binding signal intensity
1,B1,≤ 0

# Molecular target: CaBzz1-D1
# Assay: as above
# Method in brief: as §1
row,Binder,SPOT peptide array binding signal intensity
1,B1,32

# Molecular target: CaBzz1-D2
# Assay: as above
# Method in brief: as §1
row,Binder,SPOT peptide array binding signal intensity
1,B1,≤ 0

# Molecular target: CaCyk3
# Assay: as above
# Method in brief: as §1
row,Binder,SPOT peptide array binding signal intensity
1,B1,20

# Molecular target: CaFus1
# Assay: as above
# Method in brief: as §1
row,Binder,SPOT peptide array binding signal intensity
1,B1,≤ 0

# Molecular target: CaHof1
# Assay: as above
# Method in brief: as §1
row,Binder,SPOT peptide array binding signal intensity
1,B1,1

# Molecular target: CaHse1
# Assay: as above
# Method in brief: as §1
row,Binder,SPOT peptide array binding signal intensity
1,B1,≤ 0

# Molecular target: CaLsb1
# Assay: as above
# Method in brief: as §1
row,Binder,SPOT peptide array binding signal intensity
1,B1,0.5

# Molecular target: CaLsb4
# Assay: as above
# Method in brief: as §1
row,Binder,SPOT peptide array binding signal intensity
1,B1,210

# Molecular target: CaMyo5
# Assay: as above
# Method in brief: as §1
row,Binder,SPOT peptide array binding signal intensity
1,B1,1

# Molecular target: CaNbp2
# Assay: as above
# Method in brief: as §1
row,Binder,SPOT peptide array binding signal intensity
1,B1,204

# Molecular target: CaRvs167
# Assay: as above
# Method in brief: as §1
row,Binder,SPOT peptide array binding signal intensity
1,B1,≤ 0

# Molecular target: CaRvs167-3
# Assay: as above
# Method in brief: as §1
row,Binder,SPOT peptide array binding signal intensity
1,B1,2.75

# Molecular target: CaSho1
# Assay: as above
# Method in brief: as §1
row,Binder,SPOT peptide array binding signal intensity
1,B1,≤ 0

# Molecular target: CaSla1-D1-D2
# Assay: as above
# Method in brief: as §1
row,Binder,SPOT peptide array binding signal intensity
1,B1,≤ 0

# Molecular target: CaSla1-D3
# Assay: as above
# Method in brief: as §1
row,Binder,SPOT peptide array binding signal intensity
1,B1,0.5

# Molecular target: ScAbp1
# Assay: as above
# Method in brief: as §1
row,Binder,SPOT peptide array binding signal intensity
1,B1,≤ 0
